Where “and” joins values, the source holds several entries; their conditions need not be identical. Equal values may be shown once. Results filed as inconclusive are left out. Where a structure was tested more than once in an assay, its records may differ in their call. Calls of active or inactive are those of the source. Calls come from the whole dose curve; as a rule, active = well fitted curve in the direction sought with a large enough effect; inconclusive = small, poorly fitted or top-dose-only effect, or another doubt; inactive = no such curve, though single readings can be large; an effect the other way counts as inactive or inconclusive.

For seven compounds, Potency and outcome results are on record in PubChem BioAssay (NCATS).

In test [1] the target is Phospholipid hydroperoxide glutathione peroxidase GPX4 (Homo sapiens) (UniProt P36969). Nature of the test: Primary qHTS Assay for Inhibitors of Recombinant Selenoprotein Glutathione Peroxidase 4 (GPX4) (AID 1845192). Note: nearly all actives have a fitted effect of over 65% in size. Note: potency is the fitted concentration of half-maximal effect. An outline of the steps: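 NADPH consumption followed by fluorescence at 340/450 nm, t=0 and after 15 min at room temperature. Reaction started with cumene hydroperoxide (0.5 mM final) after 30 min compound–GPX4 preincubation; final 200 nM GPX4, 100 nM GR, 1 mM GSH, 0.5 mM NADPH.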
Chain of Phospholipid hydroperoxide glutathione peroxidase GPX4 (Homo sapiens) (P36969 whole entry, looked up): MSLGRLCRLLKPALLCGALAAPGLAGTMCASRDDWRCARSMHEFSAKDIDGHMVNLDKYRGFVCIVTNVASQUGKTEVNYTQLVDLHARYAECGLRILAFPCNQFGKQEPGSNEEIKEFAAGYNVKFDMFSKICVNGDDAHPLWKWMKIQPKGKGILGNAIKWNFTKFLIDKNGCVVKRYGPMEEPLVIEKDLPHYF
In general terms: In qHTS, concentration-response curves come from the screen itself.

Test [2] addresses Luciferin 4-monooxygenase (Photinus pyralis) (UniProt P08659). Nature of the test: Primary firefly luciferase (FLuc) qHTS assay for identification of artifact compounds. (AID 1845220). Note: nearly all actives have a fitted effect of over 60% in size. An outline of the steps: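 FLuc 10 nM; luciferin 10 uM; ATP 10 uM; Tris-acetate pH 7.6, Mg-acetate 10 mM; 15 min RT preincubation; 5 min reaction; luminescence.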
A short description of test [3]: Primary fluorescence-based thiol-reactive (MSTI) qHTS assay for identification of artifact compounds. (AID 1845221).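 Note: series mostly up to about 54 µM; thiol-reactive compounds lower the probe fluorescence signal; nearly all actives have a fitted effect of over 65% in size.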 A digest of the protocol:
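In PBS pH 7.4 with 2% DMSO, each compound met 4 uM MSTI for one hour at ambient temperature, shielded from light, before fluorescence detection.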

Test [4] relates to Nanoluciferase (engineered Oplophorus gracilirostris luciferase). In words: Primary Nanoluciferase (NLuc) qHTS assay for identification of artifact compounds. (AID 1845222).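 Note: NLuc secreted into diluted conditioned medium of S16 cells; series mostly up to about 54 µM.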 A digest of the protocol: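 NLuc from S16 cell medium (1:55) plus test compounds, 15 min, room temperature. Luminescence after Nano-Glo (1:100) addition, 5 min.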
Test [5] can be described thus: Primary redox qHTS assay for identification of artifact compounds. (AID 1845223). An outline of the steps: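 Redox-cycling detection via DTT (250 uM final) oxidation coupled to Amplex Red (25 uM)/HRP (250 mU/mL) in HBSS. 15 min preincubation plus 30 min after DTT, room temperature. Ex/Em 525/598 nm; 4-parameter Hill fit against DMSO and 10 uM DA3003.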
Test [6] is described as follows: Quantitative High-Throughput drug screen in 47 multiple myeloma cell lines against the NCATS MIPE library collection: Delta47_JCRB cell viability assay (AID 1918925; note: nearly all actives have a fitted effect of over 45% in size; note: potency is the fitted concentration of half-maximal effect). A digest of the protocol: (§1)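 Steps: seed 500 cells per well; pin-transfer MIPE 4.0 library; incubate 48 h at 37C, 5% CO2, humidified; add CellTiter-Glo, 5 min room temperature; read luminescence.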
A short description of test [7]: Quantitative High-Throughput drug screen in 47 multiple myeloma cell lines against the NCATS MIPE library collection: AMO1_DSMZ cell viability assay (AID 1918927; note: potency is the fitted concentration of half-maximal effect; nearly all actives have a fitted effect of over 30% in size). An outline of the steps: as §1
Test [8] is described as follows: Quantitative High-Throughput drug screen in 47 multiple myeloma cell lines against the NCATS MIPE library collection: EJM_DSMZ cell viability assay (AID 1918926; note: nearly all actives have a fitted effect of over 30% in size; note: potency is the fitted concentration of half-maximal effect). An outline of the steps: as §1
Test [9] is described as follows: Quantitative High-Throughput drug screen in 47 multiple myeloma cell lines against the NCATS MIPE library collection: FR4_PLB cell viability assay (AID 1918924; note: nearly all actives have a fitted effect of over 35% in size; note: potency is the fitted concentration of half-maximal effect). An outline of the steps: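 Approved and investigational drugs from MIPE 4.0 were added by pin tool to 500 cells per well. After 48 hours at 37C, ATP-based CellTiter-Glo luminescence indicated remaining viability.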

Test [10] can be described thus: Quantitative High-Throughput drug screen in 47 multiple myeloma cell lines against the NCATS MIPE library collection: ARP1_JJKsccF8 cell viability assay (AID 1918928; note: nearly all actives have a fitted effect of over 40% in size; note: potency is the fitted concentration of half-maximal effect). A digest of the protocol:
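Viability screen: myeloma cells (500/well) incubated 48 h at 37 °C, humidified 5% CO2, with pinned library compounds; CellTiter-Glo added, luminescence read; DMSO wells set 100%, medium-only wells 0%.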

Turning to `O=C(Nc1cccc(Br)c1)c1cccc(S(=O)(=O)N2CCCCCC2)c1`, the Potency result in test [1], in test [2], in [3] and in test [4] was “inactive” throughout. In test [5], the result was inactive. Further, the Potency in test [6] is 18.7 µM (active).

As to `NC(=O)c1cccc(-c2cc(Nc3ccc(OC(F)(F)F)cc3)ncn2)c1`, the Potency entry in test [1], in [2], in [3] and in [4] was “inactive” in each case. Besides, the outcome in test [5] was inactive. Moreover, the Potency in test [6] and in test [7] was 18.7 µM (active) each time.

For `CS(=O)c1ccc(-c2nc(-c3ccc(F)cc3)c(-c3ccncc3)[nH]2)cc1` (stereo unspecified), the Potency was 25.5 µM (active) in test [1], 13.6 µM (active) in test [6], 10.8 µM (active) in test [8] and 30.3 µM (active) in test [7]. Also, the Potency result in test [2], in [3] and in test [4] was “inactive” each time. Moreover, in test [5], the compound was called inactive.

Take `CNC(=O)c1ccc2cc(C3(O)CCn4cncc43)ccc2c1` (stereo unspecified): the Potency entry in test [1], in test [2], in test [3], in [4], in test [9] and in test [6] was “inactive” in each case. The Potency result in [8] and in test [10] was “inactive” each time. Also, the compound was called inactive in test [5].

Take `CC1(C)CCC(CN2CCN(c3ccc(C(=O)NS(=O)(=O)c4ccc(NCC5CCOCC5)c([N+](=O)[O-])c4)c(Oc4cnc5[nH]ccc5c4)c3)CC2)=C(c2ccc(Cl)cc2)C1`: the Potency result in test [1] was “inactive and 3.16 µM (active)”; in [9], 20.9 µM (active); in test [8] it was 20.9 µM (active); in [7], 9.35 µM (active); in [10], 23.5 µM (active). In addition, the Potency result in test [2], in test [3] and in test [4] was “inactive” throughout. The outcome in test [5] was inactive.

Turning to `O=C(CCN1CCN(C(=O)OCc2cc(Cl)cc(Cl)c2)CC1)c1ccc2[nH]c(=O)oc2c1`, the Potency result in test [1], in [2], in [3], in test [4], in [9] and in test [8] was “inactive” throughout. In [10], the Potency result was “inactive”. The compound was classed as inactive in test [5]. Also, the Potency in [7] was 1.18 µM (active).

Consider `COCCOc1nc(-c2ccc(Cl)c(Cl)c2)n(-c2ccc(NC(=O)CCl)cc2)n1`, for which the Potency entry in test [1], in test [2], in test [3] and in test [4] was “inactive” in each case. Moreover, the compound was classed as inactive in [5]. Further, the Potency is 9.35 µM (active) in test [6], 16.6 µM (active) in test [7] and 23.5 µM (active) in test [10].
